PubChem BioAssay AID602342 (Broad Institute, 2012)
Out of some 340,000 compounds screened, about 1,000 (0.29%) were called active.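 The calls were made as follows: active = mean replicate activation score at least 90 and every replicate individually at or above 90; inconclusive = only one of the two criteria met; inactive = neither criterion met.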 What follows is part of a selection rich in actives, with near analogues and random picks from the rest.

Experiment: compounds raising miR-122 luciferase sensor output – cell-based, single point, plate reader, miR-122 inhibitor project, primary screen (AID 602342);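 also: higher luciferase means less miR-122 activity so hits act as miR-122 inhibitors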
Conditions: Huh7 miR-122 Renilla luciferase sensor, 48 h, hits give high values, neutral wells = 0, positive control = 100; at 16.7 µM unless noted

Activation (reporter increase), active:
O=C(CN1CCOCC1)Nc1cc(Cl)ccc1Cl 101% [at 12.5 µM]
O=C(Nc1cc(S(=O)(=O)Nc2ccc(Cl)cc2)ccc1O)c1ccc(F)cc1F 118% [at 12.5 µM]
COc1ccc(C)cc1S(=O)(=O)NC1CCCCC1 375% [at 12.5 µM]
CCCNc1ncnc2sc(C)c(C)c12 122% [at 12.5 µM]
COc1ccc(CNS(=O)(=O)c2cc(-c3cc(C)no3)ccc2C(C)C)cc1 200% [at 12.5 µM]
CS(=O)(=O)N(CC(=O)Nc1ccc(Cl)c(Cl)c1)C1CCCCC1 174% [at 12.5 µM]
COc1ccc(F)cc1S(=O)(=O)Nc1ccc2c(c1)OCO2 99.7% [at 12.5 µM]
O=C(Oc1ccc(C(=S)N2CCOCC2)cc1)c1ccc(F)cc1 330% [at 12.5 µM]
CCCC(=O)Nc1nc2ccc(NC(=O)c3c(F)c(F)c(OC)c(F)c3F)cc2s1 143% [at 12.5 µM]
C[C@H](CO)N1C[C@H](C)[C@H](CN(C)CC2CCCCC2)Oc2c(NC(=O)c3cnccn3)cccc2C1=O 119%
COc1ccc(-c2cc(NC(C)=O)c3ncc(-c4cc(OC)c(OC)c(OC)c4)n3c2)cn1 107% [at 12.5 µM]

Activation (reporter increase), inactive:
C[C@@H]1CN([C@@H](C)CO)S(=O)(=O)c2ccc(-c3cccc(C(=O)N(C)C)c3)cc2O[C@@H]1CN(C)C(=O)Nc1ccccc1 18.2%
C[C@@H]1CN([C@@H](C)CO)C(=O)c2cc(NC(=O)Cc3ccccc3)ccc2O[C@@H](C)CCCCO[C@H]1CN(C)C(=O)Cc1ccccc1 0.724%
O=C(C[C@@H]1C[C@@H]2c3cc(NC(=O)Nc4ccccc4F)ccc3O[C@@H]2[C@H](CO)O1)NCCc1ccccc1 -2.6%
CCC(=O)N[C@H]1C=C[C@@H](CC(=O)NCC2CCCCC2)O[C@H]1CO -4.01%
CCC(=O)Nc1ccc2c(c1)C(=O)N(C)[C@@H]1CC[C@@H](CC(=O)NCCc3ccccc3)O[C@H]1CO2 -4.08%
CN(C[C@@H]1[C@H](c2ccccc2)[C@@H](CO)N1Cc1ccccn1)S(C)(=O)=O 0%
C[C@@H]1CN([C@@H](C)CO)C(=O)Cc2cc(NC(=O)C3CC3)ccc2O[C@H]1CN(C)C(=O)NC1CCCCC1 0.966%
Cc1ccccc1-c1cnc2c(c1)C(=O)N([C@@H](C)CO)C[C@@H](C)[C@@H](CN(C)CC1CCOCC1)O2 -4.12%
C[C@@H]1CCCCO[C@@H](CN(C)S(=O)(=O)c2cn(C)cn2)[C@@H](C)CN([C@@H](C)CO)C(=O)c2cc(NC(=O)Nc3ccc(C(F)(F)F)cc3)ccc2O1 -9.96%
COc1ccccc1C(=O)Nc1ccccc1C(=O)Nc1ccccc1 1.44% [at 12.5 µM]
COc1cccc(-n2cc3c(c2-c2ccccc2)c(=O)n(C)c(=O)n3C)c1 13% [at 12.5 µM]
CN(C)CCCNC(=O)C[C@@H]1C=C[C@H](NC(=O)Cc2cccnc2)[C@H](CO)O1 15.8%
C[C@H](CO)N1C[C@H](C)[C@@H](CN(C)Cc2ccccc2)Oc2c(NC(=O)C3CCOCC3)cccc2C1=O 14.3%
CCS(=O)(=O)c1ccc(O)c(NC(=O)COc2ccc(Cl)cc2)c1 2.08% [at 12.5 µM]
O=S(=O)(NCCc1ccccn1)c1cc(Cl)cc(Cl)c1O -4.9% [at 12.5 µM]
CC(C)NC(=O)Nc1ccc2c(c1)C(=O)N([C@H](C)CO)C[C@@H](C)[C@H](CN(C)S(C)(=O)=O)O2 3.33%
COc1ccccc1CNS(=O)(=O)c1cc2c3c(c1)CCC(=O)N3CCC2 6.96% [at 12.5 µM]
Cc1ccc(C(=O)Oc2ccc(C(=S)N3CCOCC3)cc2)cc1 -1.88% [at 12.5 µM]
CN(C)C(=O)C[C@@H]1CC[C@H]2[C@@H](COC[C@H](O)CN2S(=O)(=O)c2ccccc2)O1 0.2%
Cc1ccc(-c2ccc3c(c2)O[C@@H](CN(C)C(=O)CC2CC2)[C@@H](C)CN([C@@H](C)CO)S3(=O)=O)cc1 12.9%
Cn1cnc([N+](=O)[O-])c1Nc1ccccc1O 2.42% [at 12.5 µM]
NC(=O)c1cc(S(=O)(=O)NCCCc2ccco2)cs1 2.02% [at 12.5 µM]
CN1C[C@H]2[C@@H](c3ccccc31)[C@@H](CO)N2Cc1ccccc1 2.82%
Cc1cc(C(=O)N/N=C\C(Br)=C\c2ccccc2)c(C)o1 1.4% [at 12.5 µM]
O=S(=O)(NC1CCCC1)c1ccc(-n2cnnn2)cc1 -2.1% [at 12.5 µM]
COc1ccc(NC(=O)N(C)C[C@H]2Oc3ccc(NS(=O)(=O)c4ccc(C)cc4)cc3C(=O)N([C@@H](C)CO)C[C@H]2C)cc1 3.8%
CO[C@H]1CN(C)C(=O)c2ccc(NC(=O)Cc3ccccc3)cc2OC[C@@H](C)N(C(C)=O)C[C@H]1C -19.6%
CC(=O)N(C)C[C@H]1Oc2ncc(-c3cccc(F)c3)cc2C(=O)N([C@@H](C)CO)C[C@H]1C -3.49%
Cc1ccc(S(=O)(=O)NC2CCCCCC2)cc1C(N)=O 62.2% [at 12.5 µM]
CCC(=O)N1[C@@H]2c3ccc(-c4cccnc4)c(=O)n3C[C@H]1[C@H](CO)[C@H]2C(=O)N1CCc2ccccc2C1 2.45%
O=S(=O)(/C=C/c1ccccc1)NCCc1ccccn1 73.3% [at 12.5 µM]
COCCn1c(C)cc(C(=O)CSc2nc3ccccc3c(=O)n2C(C)COC)c1C (configuration not stated) -1.04% [at 12.5 µM]
O=C(C[C@@H]1CC[C@@H]2[C@H](COC[C@@H](O)CN2Cc2ccc(F)cc2)O1)NCc1ccncn1 5.81%
C[C@H](CO)N1C[C@H](C)[C@@H](CN(C)C(=O)C2CC2)Oc2ncc(-c3cccc(F)c3)cc2C1=O -1.71%
COc1ccc(CN(C)C[C@H]2OCCCC[C@@H](C)Oc3ccc(NS(=O)(=O)c4ccccc4)cc3C(=O)N([C@@H](C)CO)C[C@@H]2C)cc1 -4.79%
O=S(=O)(NC1CC1)c1ccc(Cl)cc1 -7.11% [at 12.5 µM]
CCOc1ccc(C(=O)Nc2cccc(-c3ccc4nncn4n3)c2)cc1 -5.49% [at 12.5 µM]
CCOC(=O)c1c(S(=O)(=O)NCC(=O)Nc2ccc(C)cc2)c(C)n(C)c1C 3.19% [at 12.5 µM]
O=C(CN1CCOCC1)Nc1ccc(NC(=O)CN2CCOCC2)c(Cl)c1 4.91% [at 12.5 µM]
C[C@H](CO)N1C[C@H](C)[C@H](CN(C)C(=O)NC2CCCCC2)OCCCC[C@H](C)Oc2ccc(NC(=O)Nc3ccc4c(c3)OCO4)cc2C1=O -2.47%
C[C@@H]1CN([C@H](C)CO)C(=O)c2cccc(NS(=O)(=O)c3ccc(F)cc3)c2O[C@@H]1CN(C)S(=O)(=O)c1ccccc1 -5.32%
C[C@@H]1CCCCO[C@@H](CN(C)Cc2ccncc2)[C@H](C)CN([C@@H](C)CO)C(=O)c2cc(N(C)C)ccc2O1 9.37%
COc1ccc(CN(C)C[C@H]2Oc3c(NS(=O)(=O)c4ccccc4)cccc3C(=O)N([C@@H](C)CO)C[C@H]2C)cc1 4.79%
Cc1noc(C)c1NC(=O)Nc1ccc2c(c1)C(=O)N([C@H](C)CO)C[C@@H](C)[C@H](CN(C)C(=O)Nc1cccc3ccccc13)OCCCC[C@@H](C)O2 0.113%
C[C@H]1CCCCO[C@@H](CN(C)C(=O)Nc2cccc3ccccc23)[C@@H](C)CN([C@@H](C)CO)C(=O)c2cc(NS(=O)(=O)c3cn(C)cn3)ccc2O1 -0.833%
COc1ccc(S(=O)(=O)Nc2ccc3c(c2)C(=O)N([C@@H](C)CO)C[C@H](C)[C@@H](CN(C)C(=O)NC(C)C)OCCCC[C@H](C)O3)cc1 15.2%
COc1ccc(NC(=O)Nc2ccc3c(c2)C(=O)N([C@H](C)CO)C[C@H](C)[C@H](CN(C)S(=O)(=O)c2ccc(OC)cc2)O3)cc1 -11.1%
CN1CCN(C(=O)C[C@H]2C[C@@H]3c4cc(NS(=O)(=O)c5ccc(F)cc5)ccc4O[C@@H]3[C@@H](CO)O2)CC1 -5.91%
COc1ccc(NC(=O)N(C)C[C@@H]2Oc3ccc(NC(=O)Cc4cn(C)c5ccccc45)cc3CC(=O)N([C@@H](C)CO)C[C@H]2C)cc1 -1.9%
COCC(=O)Nc1ccc2c(c1)C(=O)N(C)[C@H]1CC[C@@H](CC(=O)NCc3cccc(F)c3)O[C@H]1CO2 62.5%
CC(C)CNS(=O)(=O)c1ccc(CCC(=O)NCc2ccc(Cl)cc2)cc1 15.1% [at 12.5 µM]
CCN(CC)S(=O)(=O)c1cc(C(=O)Nc2ccccn2)ccc1C -6.4% [at 12.5 µM]
CO[C@@H]1CN(C)C(=O)c2ccc(NC(=O)C3CCC3)cc2OC[C@H](C)N(C(=O)CN(C)C)C[C@H]1C -7.5%
COc1ccc(S(=O)(=O)Nc2ccc3c(c2)C(=O)N([C@@H](C)CO)C[C@@H](C)[C@H](CN(C)C(=O)CCC(F)(F)F)OCCCC[C@H](C)O3)cc1 -1.47%
CC(=O)N1[C@H](CO)[C@H]2c3ccccc3N(C(=O)c3ccc(F)cc3)C[C@H]21 -19.2%
CC(=O)N1CC[C@@H]2[C@@H](CO)N(C)c3ccc(-c4ccc(C#N)cc4)cc3[C@@H]21 -2.99%
